Assay outcomes: PubChem, National Center for Advancing Translational Sciences (NCATS)
Pf growth 96h – P. falciparum growth inhibition at 96 hours; P. falciparum luciferase reporter growth, 96 h; Potency, µM (titrated, usually from 28.7 µM), inactives show at the top dose activity change, negative = inhibition, usual class: inhibitors; 320,000 tested, 6.9% active; AID 504834; also: % is scaled to controls: 0 for no effect and ±100 for the full control effect
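Plates of compound plus infected erythrocytes (2% hematocrit, 0.05% parasitemia final) incubate 96 hours, 37 C, 5% CO2. Detection reagent added; reduced luminescence from the parasites' luciferase reporter flags inhibition.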
NS1 function inh – blocks influenza NS1 protein function. Potency, µM (highest dose often 46.1 µM), inactives show at the highest dose activity, positive = more growth. 270,000 tested, 0.4% active; calls by dose curve; also: actives are rising curves; nearly all actives have a fitted effect of over 50% in size
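Growth recovery, yeast-based: influenza A NS1 expressed in S. cerevisiae causes slow growth, and suppressors are detected by OD600. The parent strain without NS1 is used as positive control.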
Pf growth 48h – inhibits P. falciparum growth in the first generation, 48 h | 310,000 tested, 5.9% active | Potency, µM (doses to about 28.7 µM), for the others: top-dose activity change, negative = inhibition, hits mostly inhibitors | P. falciparum luciferase growth in erythrocytes, 48 h; also: % is scaled to controls: 0 for no effect and ±100 for the full control effect
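In quantitative HTS format, infected erythrocytes bearing luciferase-reporter parasites were treated for a single generation at 37 C. Luminescence after adding detection reagent served as the growth measure.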
SARS PLpro yeast – SARS-CoV PLP inhibition in yeast; S. cerevisiae expressing SARS-CoV PLpro, growth rescue; Potency, µM (titrated, usually from 32.9 µM), for inactives: top-dose activity, positive = growth rescue, usual class: activators; 330,000 tested, 0.19% active; AID 485353; calls by dose curve; also: 0% is about no effect; nearly all actives have a fitted effect of over 55% in size
Starred values were filed as active, the others as inactive; ? = inconclusive; / = no result shown; [ ] = another dose, or the depositor's remark. Shown are actives, neighbours in structure and some others; about 10% of the full set was active somewhere. Unless noted, calls follow the shape of the dose curve; as a rule, active = well fitted inhibition curve with a large enough effect; inconclusive = small, poorly fitted or top-dose-only effect, or another doubt; inactive = no such curve, though single readings can be large or run the other way. Potency is read from the fitted curve at half-maximal effect.

SMILES	Pf growth 96h	NS1 function inh	Pf growth 48h	SARS PLpro yeast
CCOC(=O)Cn1c(=O)oc2cc(S(=O)(=O)N3CCn4c3nc3ccccc34)ccc21	15µM*	-55%	-11%	1%
CC(C)C(NC(=O)c1c(F)cccc1F)C(=O)NCc1ccc(S(=O)(=O)N2CCOCC2)cc1 (configuration not stated)	5%	/	?	3%
CCOc1ccc(S(=O)(=O)N2CCCCC2)cc1NC(=O)CN1C(=O)NC(C)(C2CC2)C1=O (configuration not stated)	-12%	/	?	2%
O=C(Oc1ccccc1N1C(=O)CCC1=O)c1ccco1	9.3µM*	5%	-9%	-4%
COc1ccc(N(C)S(=O)(=O)c2ccc3c(c2)oc(=O)n3C)cc1	7.4µM*	6%	-10%	5%
O=C(Oc1cccc2cccnc12)c1ccco1	1.3µM*	-5%	?	-57%
O=C(Nc1cccc(CNCCc2c[nH]c3ccccc23)c1)c1ccccc1Cl	?	-2%	?	0%
O=C1NC(=Nc2ccccc2Cl)SC1(CO)CO	13µM*	-15%	-3%	17%
CSc1ccc(NC(=O)[C@H]2CCCC[C@@H]2C(=O)O)cc1	/	-1%	/	/
O=C(NCCNC(=O)c1ccccn1)c1ccc(-c2ccccc2)cc1	6%	-12%	?	-2%
CC(C)c1ccc2[nH]c3nc(SCC(=O)N4CCOCC4)nnc3c2c1	?	/	104%	-2%
C/C(=N\NC(=O)c1cccc(S(=O)(=O)N2CCCC2)c1)c1ccc(OCC(=O)N(C)C)cc1	-15%	/	-4%	4%
O=C1C(=O)c2ccccc2C([O-])=C1[n+]1ccccc1	7.4µM*	2%	3.7µM*	0%
COC(=O)Cc1c(OC)ccn(CCc2c[nH]c3ccccc23)c1=O	460%	/	195%	-1%
O=C(O)c1cccnc1Sc1ccc(Br)cc1	-3%	-6%	-1%	-1%
CC(OC(=O)c1ccccc1NS(=O)(=O)c1cccc(C(F)(F)F)c1)C(=O)N(C)Cc1ccccc1 (configuration not stated)	10µM*	25%	?	2%
CC1CC(C)CN(C(=O)Cn2c(=O)oc3cc(S(=O)(=O)N4CCCC4)ccc32)C1 (configuration not stated)	12µM*	-1%	?	-3%
CCOC(=O)c1cnc(-n2nc(C)cc2C)nc1Nc1ccc(O)cc1	2.6µM*	4%	?	-1%
COc1cc(-c2nc(-c3ccccn3)no2)cc(OC)c1OC	60%	-14%	59%	9%
CCCCN(CC)CCCNC(=O)c1cn(-c2ccc(OC)cc2)c(=O)c2ccccc12	7.4µM*	-4%	-9%	0%
O=C(CN1CCNCC1)NC1CCCCC1	5%	/	6%	/
OCC1(CCc2ccccc2)CCN(Cc2ccc(OC(F)F)cc2)CC1	13µM*	0%	-28%	-2%
O=C(CSc1ccccc1)NNC(=O)c1ccccc1O	?	-18%	10%	-3%
Cc1ccc(C)c(Nc2c([N+](=O)[O-])cc(C(=O)N3CC(=O)Nc4ccccc43)cc2[N+](=O)[O-])c1	13µM*	?	?	-1%
Cn1c(=O)c2c(ncn2Cc2cccc(Cl)c2)n(C)c1=O	0.93µM*	14%	?	7%
SMILES	Pf growth 96h	NS1 function inh	Pf growth 48h	SARS PLpro yeast
Cc1ccc(CSCc2nc3ccccc3[nH]2)cc1	?	/	10%	-2%
Cc1ccc[n+](C(C)C(=O)c2ccc(Cl)cc2)c1 (configuration not stated)	170%	3%	?	6%
O=C(Nc1ccc(Cl)c(Cl)c1)Nc1ccc(Br)cc1F	4.7µM*	-42%	?	-75%
COc1cnc(-c2ccccn2)nc1Oc1ccccc1Cl	2.6µM*	-27%	7.4µM*	8%
COc1cccc(NC(=O)COC(=O)c2ccc(C)c(S(=O)(=O)N3CCCCC3)c2)c1	-2%	/	-24%	-1%
COc1ccc2cc1Oc1ccc(cc1)C[C@H]1c3c(cc4c(c3Oc3cc5c(cc3OC)CCN(C)[C@@H]5C2)OCO4)CCN1C	1.5µM*	-3%	1.9µM*	4%
Cc1cc(C)c(CN2CCC(CO)(CCOc3ccccc3)CC2)cc1C	0%	0%	6.6µM*	1%
COc1cnc(-c2ccccn2)nc1Oc1ccc(F)cc1F	10µM*	/	10µM*	11%
C#Cc1ccc([C@@H]2C=C(C(=O)N3CCOCC3)O[C@H](OCC)[C@H]2CCCO)cc1	?	-4%	?	1%
COc1cnc(-c2ccccc2)nc1Oc1cccc(C)c1C	-1%	1%	-12%	-15%
O=C(c1ccc(F)cc1Cl)N(Cc1ccco1)C1CCS(=O)(=O)C1 (configuration not stated)	-23%	/	-29%	-3%
CCN(CC)S(=O)(=O)c1cc(NC(=O)c2cc([N+](=O)[O-])ccc2N2CCOCC2)ccc1C	?	7%	?	4%
Cc1cc(C(=O)CSc2nnc(-c3ccco3)o2)c(C)n1-c1ccc2c(c1)OCCO2	12µM*	1%	/	3%
C=CCn1c(O)c(N=NC(=S)Nc2ccc(OC)cc2)c2ccccc21	0%	8%	10µM*	8%
Cc1coc2cc3oc(=O)c(CCC(=O)NCCCn4ccnc4)c(C)c3cc12	10µM*	-13%	-12%	3%
Cc1cc(C)c(NC(=O)CCc2c(C)noc2C)c(C)c1	14%	/	0%	-4%
CCCNC(=O)c1ccc(N2CCC3(CC2)CC(c2cccc(Br)c2)=NO3)c(NC(=O)c2ccc(Cl)c([N+](=O)[O-])c2)c1	-5%	/	?	1%
CC12C(=O)N(Cc3ccco3)C(=O)C1C1c3ccccc3C2c2ccccc21 (configuration not stated)	/	1%	?	0%
O=c1cc(NCc2ccc3c(c2)OCO3)[nH]c(=O)n1-c1ccc(Cl)cc1	14%	7%	-15%	13%
Cc1ccc(C=Nc2ccccc2C(N)=O)o1	202%	?	155%	-24%
O=c1c2ccccc2n(Cc2ccc(F)cc2)c(=O)n1C1CCCC1	13µM*	-32%	?	-24%
CCOC(=O)C(Cc1ccc(NC(C)=O)cc1)N1C(=O)c2ccccc2C1=O (configuration not stated)	-3%	/	-22%	-1%
O=C1C2C3C=CC(CO)(O3)C2C(=O)N1c1ccccc1-c1ccccc1 (configuration not stated)	5.9µM*	-73%	?	-20%
COc1ccc(CC(=O)Nc2nnc(C(C)(C)C)s2)cc1OC	4.7µM*	4%	-14%	-1%
O=C(NCc1ccco1)C12CN(Cc3ccccc3)CC1C(c1ccc([N+](=O)[O-])cc1)=NO2 (configuration not stated)	0%	24%	12µM*	-9%
COC(=O)[C@]1(C)N[C@H](c2ccc(-c3ccccc3)cc2)[C@@H]2C(=O)N(C)C(=O)[C@@H]21	?	/	?	-14%
COc1ccc(-c2cc3c(=O)n(CC(=O)NCCCN4CCC(N5CCCCC5)CC4)ncn3n2)cc1	?	9%	?	1%
CC(C)(C)Nc1nc(NC(C)(C)C)nc(-n2ccnc2)n1	?	-14%	1.3µM*	-4%
O=C(O)c1ccccc1N=Cc1c(O)n(-c2nccs2)c(=O)c2ccccc12	1%	6%	7%	0%
CCC(C)Sc1nnc(CSc2nc(C)cc(C)n2)n1C (configuration not stated)	13µM*	/	?	2%
